Compound activity from PubChem.
GPT2 inhibitor: inhibitors of human GPT2 alanine aminotransferase; Recombinant GPT2, coupled pyruvate oxidase/HRP Amplex Red fluorescence; Potency, µM (doses to about 57.7 µM), for inactives: top-dose activity change, negative = inhibition, actives largely listed as inhibitors; 100,000 compounds, 0.25% hits; AID 1671188; also: % is scaled to controls: 0 for no effect and ±100 for the full control effect; nearly all actives have a fitted effect of over 60% in size
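Fluorescence read-out: pyruvate from GPT2 turnover coupled to pyruvate oxidase, HRP and Amplex Red (0.2mM ThPP, 0.2U/mL PO and HRP, 50uM Amplex final). Substrates 250uM a-KG, 2mM L-alanine; enzyme 10ng/uL; 30 min RT.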
NIH3T3 tox: NIH 3T3 cell cytotoxicity. 94,000 compounds, 4.3% hits. AID 1345082. NIH 3T3 viability, CellTiter-Glo ATP luminescence, 48-72 h. Potency, µM (highest dose often 96.7 µM), for inactives: top-dose activity change, negative = cytotoxicity, hits mostly inhibitors; also: % is scaled to controls: 0 for no effect and ±100 for the full control effect; nearly all actives have a fitted effect of over 55% in size
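Cytotoxicity is measured as loss of cellular ATP: NIH 3T3 cells (400/well) are exposed to compound for 48 or 72 hr at 37 °C, then CellTiter-Glo luminescence is imaged after 10 min at room temperature.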
hNpr1 antagonist: human Npr1 receptor antagonism | P16066 | 76,000 compounds, 1.6% hits | HEK293 hNpr1 GloSensor cGMP, ANP-stimulated luminescence | AID 1347048 | Potency, µM (doses to about 46.3 µM), without a hit: at the top dose activity change, negative = inhibition, usual class: inhibitors; calls by dose curve; also: % is scaled to controls: 0 for no effect and ±100 for the full control effect; nearly all actives have a fitted effect of over 60% in size
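Compound pre-incubated 30 min at room temperature on GloSensor-loaded HEK293 cells stably carrying hNpr1 and the pGS-40F cGMP biosensor. Stimulation uses hNppA at 0.1 nM final; luminescence is taken at baseline and 20 min post-agonist.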
FLuc inh: blocks purified firefly luciferase enzyme activity | Potency, µM (highest dose often 115 µM), usual class: inhibitors | 76,000 compounds, 2.5% hits | purified P. pyralis luciferase, luminescence, biochemical; also: % is scaled to controls: 0 for no effect and ±100 for the full control effect; nearly all actives have a fitted effect of over 65% in size
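Purified P. pyralis luciferase (10nM final) in 50mM Tris acetate pH 7.5, 10mM Mg acetate, 0.01% Tween-20, 0.05% BSA with 10uM D-luciferin and 10uM ATP. Compounds titrated qHTS. Luminescence imaged on CCD.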
HEK cytotox: cytotoxic compounds in HEK 293 cells | 94,000 compounds, 6.6% hits | AID 1345083 | Potency, µM (series often up to 115 µM), without a hit: at the top dose activity change, negative = cytotoxicity, most hits filed as inhibitors | HEK 293 viability, ATP luminescence (CellTiter-Glo), 48-72 h; also: % is scaled to controls: 0 for no effect and ±100 for the full control effect; nearly all actives have a fitted effect of over 60% in size
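qHTS cytotoxicity; HEK 293, 250 cells/well; compound pinned; 48 or 72 hr, 37 degree Celsius, 5% CO2, 95% humidity; CellTiter-Glo, 10 min RT; luminescence (ATP).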
NPR1 antag cnf: confirmation of human Npr1 natriuretic peptide receptor antagonists; shares compounds with hNpr1 antagonist; HEK293 hNpr1 cGMP GloSensor luminescence, ANP-stimulated; Potency, µM (doses to about 57.6 µM), inactives show at the highest dose activity change, negative = inhibition, hits mostly inhibitors; 1,400 compounds, 76% hits; AID 1347044; calls by dose curve; also: nearly all actives have a fitted effect of over 70% in size
Npr2 selectivity: hNpr2 antagonism, selectivity versus Npr1 | shares compounds with hNpr1 antagonist | HEK293 hNpr2 GloSensor cGMP luminescence, CNP-stimulated | Potency, µM (doses to about 57.6 µM), for inactives: at the highest dose activity change, negative = inhibition, usual class: inhibitors | 1,400 compounds, 67% hits | AID 1347046; calls by dose curve; also: nearly all actives have a fitted effect of over 70% in size
Target sequence (P20594 whole entry, looked up): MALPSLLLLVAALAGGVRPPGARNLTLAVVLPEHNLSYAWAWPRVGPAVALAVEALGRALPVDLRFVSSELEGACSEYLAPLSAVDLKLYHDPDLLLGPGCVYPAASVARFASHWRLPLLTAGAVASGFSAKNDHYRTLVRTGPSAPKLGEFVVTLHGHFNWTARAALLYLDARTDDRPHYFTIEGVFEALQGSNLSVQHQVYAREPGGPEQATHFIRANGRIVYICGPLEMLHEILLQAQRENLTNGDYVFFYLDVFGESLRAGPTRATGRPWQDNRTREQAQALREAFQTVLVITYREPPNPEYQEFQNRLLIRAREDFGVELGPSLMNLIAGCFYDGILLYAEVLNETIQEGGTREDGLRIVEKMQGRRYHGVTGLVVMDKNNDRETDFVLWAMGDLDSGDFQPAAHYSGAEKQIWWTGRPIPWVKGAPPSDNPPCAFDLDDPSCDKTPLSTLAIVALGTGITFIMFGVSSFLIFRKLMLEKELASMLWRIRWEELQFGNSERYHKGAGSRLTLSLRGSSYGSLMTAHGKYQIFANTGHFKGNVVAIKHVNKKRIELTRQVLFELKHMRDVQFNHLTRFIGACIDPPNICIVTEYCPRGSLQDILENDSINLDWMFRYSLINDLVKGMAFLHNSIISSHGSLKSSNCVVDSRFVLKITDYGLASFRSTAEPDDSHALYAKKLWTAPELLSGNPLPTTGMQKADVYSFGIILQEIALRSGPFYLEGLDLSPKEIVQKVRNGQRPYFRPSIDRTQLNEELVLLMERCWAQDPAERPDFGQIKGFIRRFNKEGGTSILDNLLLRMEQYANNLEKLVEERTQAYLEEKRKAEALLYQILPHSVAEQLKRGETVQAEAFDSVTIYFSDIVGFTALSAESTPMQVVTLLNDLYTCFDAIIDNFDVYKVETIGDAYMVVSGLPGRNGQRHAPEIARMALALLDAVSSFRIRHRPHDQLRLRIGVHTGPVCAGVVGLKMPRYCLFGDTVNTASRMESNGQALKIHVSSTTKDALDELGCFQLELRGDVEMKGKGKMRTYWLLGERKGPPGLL
FLuc inh counter: FLuc enzyme inhibition, Npr1 counter-screen; shares compounds with hNpr1 antagonist; purified FLuc enzyme, luminescence, Km substrate; Potency, µM (doses to about 57.6 µM), for the others: at the top dose activity change, negative = inhibition, hits mostly inhibitors; 1,400 compounds, 0.7% hits; also: 0% is about no effect
GloSensor ctrl: control cell line activity, Npr1 antagonist counter-screen | shares compounds with hNpr1 antagonist | HEK293 GloSensor cGMP, SNP-stimulated, luminescence | 1,400 compounds, 69% hits | Potency, µM (top dose mostly 57.6 µM), for the others: top-dose activity change, negative = inhibition, actives largely listed as inhibitors; calls by dose curve; also: % is scaled to controls: 0 for no effect and ±100 for the full control effect; nearly all actives have a fitted effect of over 70% in size
* hit, by the source's call; i = inactive; ? = inconclusive; nt = not tested or not shown; [ ] = dose if it differs, or a comment. Rows were chosen to be rich in hits. Some 10% of all compounds tested hit in one or more screens of this group. Unless noted, calls follow the shape of the dose curve; as a rule, active = well fitted curve in the direction sought with a large enough effect; inconclusive = small, poorly fitted or top-dose-only effect, or another doubt; inactive = no such curve, though single readings can be large; an effect the other way counts as inactive or inconclusive. Potency is read from the fitted curve at half-maximal effect.

SMILES | GPT2 inhibitor | NIH3T3 tox | hNpr1 antagonist | FLuc inh | HEK cytotox | NPR1 antag cnf | Npr2 selectivity | FLuc inh counter | GloSensor ctrl
O=C(Nc1ccc(Cl)cc1Cl)c1c[nH]c2cccnc12 | i | ? | nt | nt | ? | 21µM* | 14µM* | 0.96µM* | ?
Cc1nc2c(c(-c3ccc(O)cc3)n1)CN(Cc1cccc3ccccc13)CC2 | -14% | ? | -16% | i | ? | -21% | -13%[86.2 µM] | -1%[86.2 µM] | i
COc1ccc(CCC(=O)N2CCC[C@H]2c2nc(-c3ccccc3Cl)no2)cc1 | i | ? | 13µM* | i | ? | 24µM* | ? | -6% | 27µM*
CCc1cnc(N2CCC(Oc3cnc4c(ccn4CCN[S+](C)(=O)[O-])c3)CC2)nc1 | 2% | ? | 6.3µM* | i | ? | 6.9µM* | 9.7µM* | 2% | 6.9µM*
COc1ccc(NC(=O)C2(Cc3cccnc3)CCCCC(=O)N2)cc1F (stereo unspecified) | i | i | -12% | i | 5% | nt | nt | nt | nt
N#Cc1cccc(CN2CCOC[C@H]2c2ncc(-c3ccc(Cl)s3)[nH]2)c1 | ? | ? | 28µM* | i | ? | 40µM* | ? | -2%[86.2 µM] | ?
CC1=NS(=O)(=O)N(C)C=C1C(=O)OCc1nc(-c2cccc(Cl)c2)no1 | i | -19% | 14µM* | i | ? | 22µM* | ? | 0% | ?
COc1ccc(CC(=O)N2CCC(N3CC4CC(C3)[C@H]3CCCC(=O)N3C4)CC2)cc1Cl (stereo partly specified) | -7% | -3% | -9% | i | -21% | nt | nt | nt | nt
CCOC(=O)CNC(=O)c1ccc2c(c1)N(S(C)(=O)=O)CC2 | -5% | i | -1% | i | 12% | nt | nt | nt | nt
Cc1noc(C)c1[S+](=O)([O-])N1CCN(c2ccc3nnc(C)n3n2)CC1 | nt | -11% | nt | nt | -10% | nt | nt | nt | nt
O=C(NC1CCCN(c2cc(-c3ccccc3)[nH]n2)C1)c1ccccc1Cl (stereo unspecified) | -17% | ? | -7% | ? | ? | nt | nt | nt | nt
Cc1cc(C(=O)Nc2ccc(C(O)[C@H]3COCC(=O)N3)cc2)n(C)n1 (stereo partly specified) | 5%[88.5 µM] | -12%[138 µM] | 1%[70.6 µM] | i | -10%[172 µM] | nt | nt | nt | nt
COc1ccc(C2Cn3nnc(C(=O)N4CCN(C(=O)c5ccc(C)s5)CC4)c3CO2)cc1 (stereo unspecified) | -1% | ? | ? | i | ? | 24µM* | 24µM* | 0% | 24µM*
O=C(NC1CCOCC1)c1ccc2c(c1)C1(CCN(CC3CC3)C1)CN2Cc1ccccc1 (stereo unspecified) | -3% | ? | 0% | i | ? | nt | nt | nt | nt
Cc1noc(C)c1COc1ccc(C(=O)N[C@@H]2CN(C(=O)NC(C)C)CCC[C@H]2O)cc1 | 2% | ? | 1% | i | -6% | nt | nt | nt | nt
COc1cccc(CN2CCC(Oc3ccccc3-c3nc(-c4ccncc4)no3)C2)c1 (stereo unspecified) | 1% | 25µM* | ? | i | ? | ? | ? | ? | 0%
O=C(c1ccc(C2CCCN2)s1)N1CCc2nc[nH]c2C1 (stereo unspecified) | -5% | -21% | 0% | i | -6% | nt | nt | nt | nt
CC(=O)Nc1ccc(C(=O)N2CCC3(CC2)N=C(c2ccc(Br)cc2)NO3)cc1 | i | -22% | 13µM* | i | ? | 19µM* | 15µM* | -4% | 15µM*
CNC(=O)C(C)(C)N1CCC[C@H]1C(=O)NC1CCCCC1 | i | -13%[174 µM] | 1%[70.6 µM] | i | -3%[172 µM] | nt | nt | nt | nt
CN(Cc1ccncc1)Cc1ccc(-c2ccccc2)cc1 | -19%[88.5 µM] | ? | ? | i | 71µM* | 22µM* | 28µM* | -3%[86.2 µM] | 18µM*
CC(Oc1ccccc1)C(=O)NC1CCN(c2cc(C(F)(F)F)ncn2)CC1 (stereo unspecified) | -5% | -24% | ? | i | ? | nt | nt | nt | nt
COCc1nc(-c2ccc(OC3CN(S(=O)(=O)c4ccccc4C)C3)cc2)no1 | -19% | ? | 11µM* | i | 14µM* | 12µM* | 19µM* | 1% | 15µM*
CN1CCOc2c(C(=O)NCCc3ccccc3)cc(N3CCOCC3)cc21 | ? | -26%[138 µM] | 0%[70.6 µM] | i | ? | nt | nt | nt | nt
O=C(c1cc(CN2CCOCC2)on1)N1CCC(c2nc(C3CCOCC3)no2)C1 (stereo unspecified) | -4% | -2% | -14% | i | 6% | -2% | 4% | 5% | 11%
COc1ccc(CNC(=O)Cn2c(C)cc3nc4n(c(=O)c32)CCC4)cc1OC | i | -18% | -2% | i | 8% | nt | nt | nt | nt
SMILES | GPT2 inhibitor | NIH3T3 tox | hNpr1 antagonist | FLuc inh | HEK cytotox | NPR1 antag cnf | Npr2 selectivity | FLuc inh counter | GloSensor ctrl
CCOCC(=O)N1CCCN(S(C)(=O)=O)c2ccccc21 | -9% | 4% | 4% | i | i | nt | nt | nt | nt
COc1ccc(CCCNc2cc(C3CC(O)C3)ncn2)cc1 (stereo unspecified) | -5% | -27% | 10µM* | i | ? | 19µM* | 19µM* | -1% | 14µM*
O=C1Nc2ccccc2OCC12CCN(Cc1ccc(C(F)(F)F)cc1)CC2 | i | -30% | 11µM* | i | ? | 24µM* | 24µM* | -2% | 24µM*
Cc1cc(C)cc(C(=O)NC2CCN(c3cc(-c4ccc(F)cc4)[nH]n3)CC2)c1 | i | i | 2% | i | ? | nt | nt | nt | nt
COCC(=O)N(C1CCOCC1)C1CCN(C(=O)Cc2ccccc2Cl)CC1 | i | 2% | 1% | i | ? | nt | nt | nt | nt
CN(Cc1cccnc1)Cc1nc(C2(O)CCN(Cc3ccc(C(F)(F)F)cc3)CC2)cs1 | i | -46% | 1µM* | i | -58% | 0.86µM* | 1.7µM* | 0% | 0.86µM*
CNC(=O)[C@@H](c1ccc(Cl)cc1)N1CCC[C@H]1C(=O)N1CCN(C)CC1 | 2% | 4% | 5% | i | i | nt | nt | nt | nt
O=C(Cc1c[nH]c2ccccc12)NCC(=O)N1CCCCCCNC(=O)CC1c1ccccc1 (stereo unspecified) | i | -28% | -2% | i | 0% | nt | nt | nt | nt
COC(=O)c1ccc(COC(=O)C2=CN(C)S(=O)(=O)N=C2C)o1 | 0% | -30% | ? | i | -30% | 24µM* | ? | 3% | 19µM*
